The whole screen tested about 400,000 compounds, of which about 2,100 (0.53%) were called active. Inconclusive results (about 14%) are left out. The rule behind the calls is not given here. Only a selection was taken, and actives are over-represented in it overall.

For this test, the target named is Ataxin-2 (Homo sapiens) (UniProt Q99700). The test can be described thus: qHTS for Inhibitors of ATXN expression. Type of test: functional.
Chain of Ataxin-2 (Homo sapiens) (Q99700 whole entry): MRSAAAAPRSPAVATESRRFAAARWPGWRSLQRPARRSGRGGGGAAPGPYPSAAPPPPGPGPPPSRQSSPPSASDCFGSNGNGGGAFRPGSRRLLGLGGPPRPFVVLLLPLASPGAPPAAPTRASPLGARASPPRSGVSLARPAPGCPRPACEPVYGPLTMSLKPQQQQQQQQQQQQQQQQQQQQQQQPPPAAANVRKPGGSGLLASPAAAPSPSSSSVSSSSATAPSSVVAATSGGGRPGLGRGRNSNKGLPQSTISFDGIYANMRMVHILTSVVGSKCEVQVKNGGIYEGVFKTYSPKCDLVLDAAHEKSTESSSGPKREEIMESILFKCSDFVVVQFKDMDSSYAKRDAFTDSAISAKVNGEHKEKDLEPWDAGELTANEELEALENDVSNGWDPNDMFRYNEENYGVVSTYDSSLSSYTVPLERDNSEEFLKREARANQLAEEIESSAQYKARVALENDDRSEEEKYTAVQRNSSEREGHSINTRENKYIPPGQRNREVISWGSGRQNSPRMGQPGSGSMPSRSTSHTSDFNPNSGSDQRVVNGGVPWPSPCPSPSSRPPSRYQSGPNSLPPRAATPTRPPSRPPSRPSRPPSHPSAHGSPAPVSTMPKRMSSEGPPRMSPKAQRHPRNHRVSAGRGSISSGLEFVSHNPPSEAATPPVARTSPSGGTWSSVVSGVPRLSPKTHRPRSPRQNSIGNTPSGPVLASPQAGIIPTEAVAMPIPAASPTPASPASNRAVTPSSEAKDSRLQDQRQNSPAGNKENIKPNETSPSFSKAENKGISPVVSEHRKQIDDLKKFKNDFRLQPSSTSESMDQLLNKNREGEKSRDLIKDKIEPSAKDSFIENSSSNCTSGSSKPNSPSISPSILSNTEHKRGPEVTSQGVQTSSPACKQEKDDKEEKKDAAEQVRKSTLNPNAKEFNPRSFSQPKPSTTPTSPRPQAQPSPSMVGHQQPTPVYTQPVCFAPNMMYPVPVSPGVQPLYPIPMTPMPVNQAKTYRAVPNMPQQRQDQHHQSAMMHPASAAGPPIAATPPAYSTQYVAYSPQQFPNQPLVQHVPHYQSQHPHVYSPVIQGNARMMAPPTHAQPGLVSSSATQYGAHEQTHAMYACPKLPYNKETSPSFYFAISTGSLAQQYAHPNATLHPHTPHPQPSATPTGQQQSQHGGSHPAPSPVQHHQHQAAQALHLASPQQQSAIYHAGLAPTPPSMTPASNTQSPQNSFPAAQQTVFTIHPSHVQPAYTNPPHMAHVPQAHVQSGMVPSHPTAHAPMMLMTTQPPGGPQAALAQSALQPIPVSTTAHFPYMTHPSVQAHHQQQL
In the case of `Cc1ccc(OCC(=O)N2CC(C)OC(C)C2)c([N+](=O)[O-])n1` (stereo not drawn), the Potency result was “inactive”.

`CCC(CO)Oc1cc(NCc2ccccc2C(F)(F)F)c2ncn(C(C)C)c2c1` (stereo not drawn): the Potency was 25.1 µM (active).

Consider `CCCCNC(=O)c1cc2nc(-c3ccc(OC)cc3)cc(C(F)(F)F)n2n1`, for which the Potency result is “inactive”.

`N=c1c(C(=O)NC2CCCCC2)cc2c(=O)n3ccccc3nc2n1Cc1cccnc1`: the Potency result is “inactive”.

For the molecule `CCOc1ccccc1N(CC(=O)Nc1ccccc1Br)S(=O)(=O)c1ccccc1`, the Potency result was “inactive”.

Consider `COc1ccc2c(C#N)c3ccccn3c2c1`, for which the Potency result is “inactive”.

On to `Cc1c2c(=O)n(-c3nc4ccccc4s3)nc-2cc(O)n1Cc1ccccc1`, for which the Potency entry is “inactive”.

`Nc1cccc(N2C(=O)c3cccc4c(N)ccc(c34)C2=O)c1`: the Potency entry was “inactive”.

For `C=CCC[C@H](Cc1ccc(F)cc1)C(=O)OC[C@H](Cc1c[nH]c2ccccc12)NC(=O)[C@@H](CC=C)CC(=O)N(CCO)Cc1ccccc1`, the Potency is 22.4 µM (active).

For `CCN1CCN(c2nc(NCCO)c3ccccc3n2)CC1`, the Potency entry was “inactive”.

Take `CC1=NNC(=O)/C1=C\c1cn(-c2ccccc2)nc1-c1ccc(F)cc1`: the Potency was 8.91 µM (active).

For `NS(=O)(=O)c1ccc(NCc2cnc3ccccc3c2)cc1`, the Potency result is “inactive”.

As to `c1cc2c(cc1C1CCCCC1)c1c3n2CCCNC3CCC1` (stereo not drawn), the Potency is 39.8 µM (active).

Turning to `COc1ccccc1Cc1c(C2CCCCC2)nc2ccc(Br)cn12`, the Potency is 17.8 µM (active).

For `COC(=O)c1c(C)oc2ccc(N(C(=O)Oc3ccccc3)S(=O)(=O)c3ccc(Cl)c([N+](=O)[O-])c3)cc12`, the Potency was 35.5 µM (active).

Consider `COc1ccc2nc3c(cc2c1)c(NC(=O)C1CCCO1)nn3CC(C)C` (stereo not drawn), for which the Potency entry is “inactive”.

Turning to `CCN(CC)c1ccc2cc(-c3nc4ccccc4n3C)c(=O)oc2c1`, the Potency entry was “inactive”.

Turning to `CCOc1ccc2nc(N3C(=O)/C(=C/c4ccc(Cl)cc4)NC3=S)sc2c1`, the Potency result is “inactive”.

Consider `COC(=O)C1CCN(C(c2cc(OC)c(OC)c(OC)c2)c2sc3nc(C)nn3c2O)CC1` (stereo not drawn), for which the Potency entry is “inactive”.

On to `Nc1c(C(=O)N/N=C/c2ccccc2Cl)oc2nc(-c3ccccc3)cc(-c3ccco3)c12`, for which the Potency entry is “inactive”.

Consider `CCN1CCN(S(=O)(=O)c2ccc3c4c(cccc24)C(=O)N3CC)CC1`, for which the Potency entry was “inactive”.

With `COc1cc2c(C#CCCCO)c(-c3ccc(C#N)cc3)oc(=O)c2cc1OC`, the Potency entry is “inactive”.

For the molecule `Cc1cccc(N2C(=O)c3cccc4c(N)ccc(c34)C2=O)c1`, the Potency entry is “inactive”.

For `COc1ccc(CC(=O)Nc2nn(C)c3nc4c(C)cccc4cc23)cc1`, the Potency entry was “inactive”.

On to `COc1ccc(-c2csc(NC(=O)c3c(C)noc3C)n2)cc1OC`, for which the Potency result is “inactive”.

As to `COc1ccc([C@H]2/C=C\CN(C(=O)CC(C)(C)C)[C@@H](C)C(=O)N2Cc2ccc(F)cc2)cc1`, the Potency is 35.5 µM (active).

As for `CCc1nnc(NC(=O)CSc2nc(C)c3c(c2C#N)CCCC3)s1`, the Potency result is “inactive”.

Regarding `CN(c1ccccc1)S(=O)(=O)c1cc(C(=O)OCC(N)=O)ccc1Cl`, the Potency entry was “inactive”.

For `Cc1ccc(NC(=O)CCc2nnc3ccc(N4CCC5(CC4)OCCO5)nn23)nc1`, the Potency entry was “inactive”.

In the case of `Cc1ccsc1C(=O)Nc1ccc(O)c(-c2nc3ccccc3s2)c1`, the Potency result was “inactive”.

`O=c1c2nccnc2[nH]c(=S)n1Cc1ccccc1Cl`: the Potency entry is “inactive”.

For `Cc1cccc2c3nc4ccccc4nc3n(C)c12`, the Potency entry was “inactive”.

For the molecule `Cc1ccc(N2C(=O)/C(=C\Nn3cnnc3)c3ccccc3C2=O)cc1`, the Potency entry was “inactive”.

In the case of `CN(CCC1CCCCO1)C(=O)CCc1nnc(CCCCc2ccccc2)o1` (stereo not drawn), the Potency entry was “inactive”.

Consider `CC(c1ccccc1)N(C)C(=O)CN1CCN(S(=O)(=O)c2ccc3c(c2)OCCCO3)CC1` (stereo not drawn), for which the Potency entry was “inactive”.

In the case of `CCOC(=O)c1cc2c(=O)n3ccccc3nc2n(CC2CCCO2)/c1=N\C(=O)c1ccccc1F` (stereo not drawn), the Potency result was “inactive”.

In the case of `COc1cccc(/C=C2\SC(=S)N(CCCC(=O)N3CCCCC3CCO)C2=O)c1` (stereo not drawn), the Potency is 39.8 µM (active).

As for `COC(=O)/C=C\C(=O)Nc1cccc([N+](=O)[O-])c1`, the Potency is 31.6 µM (active).

Take `COc1ccc(-c2c(C)c3ccc(O)cc3oc2=O)cc1`: the Potency result was “inactive”.

With `N#Cc1ccccc1S(=O)(=O)N1CCN(C(=O)CCC2CCCC2)CC1`, the Potency result was “inactive”.

Consider `CC(=NNc1nc2ccccc2s1)c1ccncn1`, for which the Potency is 10 µM (active).

`CCN=C(S)NCc1ccc2[nH]c(C)cc2c1`: the Potency result is “inactive”.

In the case of `COc1ccc2c(Sc3ccc(Cl)cc3)c(C(=O)NCCCN3CCCCC3)[nH]c2c1`, the Potency was 39.8 µM (active).

Regarding `COc1cc(/C=C2\SC(=S)N(C(C(=O)O)c3ccccc3)C2=O)ccc1O` (stereo not drawn), the Potency was 17.8 µM (active).

Take `COc1ccc(CCC(C)NCCc2ccc(Cl)cc2Cl)cc1` (stereo not drawn): the Potency was 39.8 µM (active).

On to `O=C(Nc1nc2c(s1)CN(Cc1ccccc1)CC2)C1CCCC1`, for which the Potency result was “inactive”.

`CC1CC(=O)Nc2ccccc2N1C(=O)COc1ccccc1C(N)=O` (stereo not drawn): the Potency entry is “inactive”.

In the case of `O=C(O)c1ccc(COc2ccc3ccccc3c2/C=C2/NC(=O)N(Cc3ccc(F)cc3)C2=O)cc1`, the Potency result was “inactive”.

As for `Cc1ccc(S(=O)(=O)Nc2nc3n(n2)C(c2ccc(Cl)cc2)C=C(c2ccccc2)N3)cc1` (stereo not drawn), the Potency result is “inactive”.

Turning to `CCC(C)NCC(=O)Nc1ccc(-c2nc3cc(NC(=O)CNC(C)CC)ccc3o2)cc1` (stereo not drawn), the Potency is 22.4 µM (active).

Turning to `COc1cccc(C2C3=C(O)CC(C)(C)CC3=NC(C)=C2C(=O)Nc2nc3ccccc3s2)c1OC` (stereo not drawn), the Potency entry was “inactive”.

With `N#Cc1cc2c(=O)n3ccccc3nc2n(CCCN2CCOCC2)c1=O`, the Potency result is “inactive”.

For `COCCN1C=C(C(=O)OC)C(c2ccc(Cl)cc2)C(C(=O)OC)=C1`, the Potency entry was “inactive”.

Turning to `C=CCc1cccc(/C=N/NC(=O)C(=O)Nc2ccc(C)cc2)c1O`, the Potency entry was “inactive”.

Consider `CCCCCCn1c(SCCOC)nc2c1c(=O)[nH]c(=O)n2C`, for which the Potency entry is “inactive”.

`CCOC(=O)COc1nc(-c2ccco2)cc(-c2ccco2)c1C#N`: the Potency entry was “inactive”.

Consider `Oc1c(Cl)cc(Cl)cc1/C=N/c1ccc(N2CCOCC2)cc1`, for which the Potency entry was “inactive”.

For `O=C(CSc1nc(C2CCCCC2)nc2ccccc12)NCc1ccc2c(c1)OCO2`, the Potency entry was “inactive”.

With `CC[n+]1c(/C=C/C=C/N(C(C)=O)c2ccccc2)sc2ccccc21`, the Potency is 35.5 µM (active).

For the molecule `COc1cc2nc(CN3CCN(S(=O)(=O)c4ccc(C)c(C)c4)CC3)nc(O)c2cc1OC`, the Potency entry is “inactive”.

For `Cc1ccc2nc(-c3ccc(NS(=O)(=O)c4c(C)n(C)c(=O)n(C)c4=O)cc3)sc2c1`, the Potency result is “inactive”.

For `COc1cc2ccccc2nn1`, the Potency entry was “inactive”.

Consider `Cc1coc2c1C(=O)C(=O)c1c-2ccc2c(C)cccc12`, for which the Potency is 10 µM (active).

As to `Nc1ccc(N=Nc2ccc(O)cc2)c(N)n1`, the Potency was 21.2 µM (active).

With `O=c1c2ccccc2n(CC(O)CN2CCCCC2)c2ccccc12` (stereo not drawn), the Potency result is “inactive”.

For `COc1ccc(C(C)NCCC(c2ccc(OC(C)C)cc2)c2ccccc2OC)cc1` (stereo not drawn), the Potency was 39.8 µM (active).

Turning to `Cc1ccc(NC(=O)CC2Nc3ccccc3NC2=O)cc1C` (stereo not drawn), the Potency entry was “inactive”.

Turning to `CCCCCc1cc(=O)oc2c(C(CCN3CCCC3)c3cc(OC)c(OC)c(OC)c3)c(OC)cc(OC)c12` (stereo not drawn), the Potency is 35.5 µM (active).

As for `COc1ccc2nc(C)cc(N/N=C/c3cccc(OC)c3O)c2c1`, the Potency was 35.5 µM (active).

Turning to `CCn1c(SCC(=O)Nc2cccc(C)c2)nc2nc3c(cc2c1=O)COC(C)(C)C3`, the Potency entry is “inactive”.

Consider `CCS(=O)(=O)c1ncc(Cl)c(C(=O)Nc2ccc(C)cc2)n1`, for which the Potency was 35.5 µM (active).

Take `CCOC(=O)/C(=C/c1ccc(N2CCC(c3ccccc3)=N2)cc1)C(C)=O`: the Potency result is “inactive”.

Regarding `CN(C)CCCN1c2ccc3ccccc3c2Sc2cccc(Cl)c21`, the Potency is 37.7 µM (active).

As to `Cc1cccc(N2CCN(C(=O)Cc3ccccc3[N+](=O)[O-])CC2)c1C`, the Potency entry is “inactive”.

With `Cc1sc(NC(=O)c2ccccc2)c(C(c2ccc(Cl)cc2)N2CCN(CCO)CC2)c1C` (stereo not drawn), the Potency is 28.2 µM (active).

For `CCN(CC)C(=O)C1=C(C)N(Cc2ccc(C(C)(C)C)cc2)C(=O)C(CC(=O)NC(c2ccccc2)c2ccccc2)C1` (stereo not drawn), the Potency is 28.2 µM (active).

`CCOC(=O)C1=C(C)OC(N)=C(C#N)C1c1cccs1` (stereo not drawn): the Potency entry was “inactive”.

In the case of `c1ccc(N2CC3CCc4ccccc4C3=N2)cc1` (stereo not drawn), the Potency entry is “inactive”.

Turning to `CC(=O)C(=Cc1ccc(-c2ccccc2)cc1)C(=O)c1ccccc1`, the Potency was 28.2 µM (active).

For `Clc1cccc(-c2nc(NCCCN3CCOCC3)c3ccccc3n2)c1`, the Potency entry was “inactive”.

Regarding `Cc1ccc(NCC(=O)Nc2ccc(Br)cc2)cc1C`, the Potency entry was “inactive”.

`Cc1c(C(=O)c2no[n+]([O-])c2C(=O)c2cnn(C)c2C)cnn1C`: the Potency is 39.8 µM (active).

As to `CC1(C)CC(=O)c2sc(NC(=O)CCS(=O)(=O)c3ccccc3)nc2C1`, the Potency was 37.7 µM (active).

For the molecule `COc1ccc(C2C(C(=O)c3ccco3)=C(O)C(=O)N2c2nnc(C)s2)cc1` (stereo not drawn), the Potency result was “inactive”.

Take `CC(C)(C)C(=O)Nc1nc2c(s1)CN(Cc1ccccc1)CC2`: the Potency result was “inactive”.

With `Cn1c(COc2ccc(C(=O)O)cc2)nc2ccccc21`, the Potency result was “inactive”.

On to `COc1c2c(c(OC)c3c1c(=O)c1ccccc1n3C)OCO2`, for which the Potency entry was “inactive”.

For the molecule `COc1ccc(-c2ccc3c(N)c(C(=O)Nc4ccc(C)cc4C)sc3n2)cc1OC`, the Potency entry was “inactive”.

Regarding `OC(CNC1CCCC1)COc1ccc(-c2ccccc2)cc1` (stereo not drawn), the Potency result was “inactive”.

In the case of `O=C(/C=C/c1ccco1)Nc1ccc2nc3n(c(=O)c2c1)CCCC3`, the Potency result was “inactive”.

For `Cc1cccc(C(=O)NCCc2nc3ccccc3n2Cc2ccc(Cl)cc2)c1`, the Potency was 28.2 µM (active).

Regarding `O=C1c2ccccc2C(=O)c2c(NCCCN(CCO)CCO)cccc21`, the Potency is 26.7 µM (active).

With `Cc1cc(O)cc2c1C(=O)/C(=C/c1ccco1)O2`, the Potency entry was “inactive”.

The record behind these values is ChEMBL document CHEMBL1201862, “PubChem BioAssay data set” (2004).
